From PubChem BioAssay AID434973 (Sanford-Burnham Center for Chemical Genomics, 2010)
Out of some 330,000 compounds screened, about 4,900 (1.5%) were called active.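 How the source made its calls: active means inhibition above about 50% at the single test dose (limit read from the data); inactive means the rest.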 The full list was thinned out, with actives kept by preference.

Target: Sentrin-specific protease 7 (Homo sapiens) (UniProt Q9BQF6)
Assay: blockers of human SENP7 peptidase activity – biochemical, luminescence, uHTS, primary screen (AID 434973);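 further: plate controls were DMSO with enzyme for no effect and no enzyme buffer wells for full effect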
Conditions: recombinant SENP7, Z-RLRGG-aminoluciferin luminescence, 40 min; at 5 µM; hits give high values

inhibition, active:
O=c1c2c(nc3cc(-c4cccc(Cl)c4)[nH]n13)CCCC2 66.7%, O=C(Nc1ccccc1Cl)c1ccc2nsnc2c1 50.7%, Cc1ccc(-n2ncc3c(Nc4cccc(C(=O)O)c4)ncnc32)cc1 92.6%, CCn1nccc1C(=O)Nc1ccc(Cl)c(Cl)c1 63.8%, C/C(=N\Nc1nc2ccccc2[nH]1)c1cccs1 65.2%, CCc1ccc(NC(=O)C(=O)NNC(=O)c2cccs2)cc1 51.4%, C=CCOc1ccc(/C=C2\SC(=S)N(CCC(=O)O)C2=O)cc1 98.9%, Cc1c(Cl)cccc1NC(=O)Nc1ccc(C(=O)N2CCCC2)cc1 57%, c1ccc2[nH]c(-c3nc4ccccc4[nH]3)nc2c1 99.5%, Cc1nc(NC(=O)c2ccc3c(c2)OCCO3)ccc1Br 87.2%, Cc1ccccc1C(=O)Nc1ccc(N2CCCCCC2)cc1 60.8%, Cc1cc(C(=O)N/N=C/c2ccc(N3CCOCC3)cc2)c(C)o1 85.5%, COc1ccc(N=C(C)c2sc3ccccc3c2O)cc1 83.7%, CC(=O)Nc1cccc(C(=O)OCC(=O)c2ccc3c(c2)OCO3)c1 81.4%, COc1ccccc1OCc1nc2ccccc2s1 97.3%, Cc1[nH]n(-c2ccc([N+](=O)[O-])cc2)c(=O)c1C=NCCN1CCN(C(=O)c2ccccc2F)CC1 82.4%, O=[N+]([O-])c1ccc2oc(-c3cccc(O)c3)nc2c1 87.7%, O=c1c(-c2ccccc2)coc2cc(O)ccc12 66.2%

inhibition, inactive:
COc1cc2ccccc2cc1C(=O)Nc1ccncc1 7.87%, O=C(NCCC(=O)N1O[C@@H]2C=C[C@H]1C2)OCC1c2ccccc2-c2ccccc21 3.86%, CCCCCCSc1ccc(-c2nc3ccc(Cl)cn3c2NCc2ccccc2)cc1 -2.53%, O=C(NCCc1ccccc1)C1CC1 -1.24%, O=C(NN=Cc1ccc(N2CCOCC2)cc1)c1cc2ccccc2cc1O 4.23%, Cc1ccc(OCC(=O)N2CCN(S(=O)(=O)c3ccc(Cl)s3)CC2)cc1C 8.22%, Cc1noc(C)c1S(=O)(=O)N(C)C[C@H]1Oc2ccc(NC(=O)C3CC3)cc2C(=O)N([C@H](C)CO)C[C@@H]1C -0.149%, CSCCC(NC(=O)C1CCC(C)CC1)C(=O)NCc1ccco1 (stereo not given) 0.735%, CCOc1ccc(NC(=O)COC(=O)C2CCC(=O)N2)c([N+](=O)[O-])c1 (stereo not given) -6.28%, COC(=O)c1ccc(NC(=O)CSc2nnc(Cc3cccn3C)n2-c2ccc(F)cc2)cc1 9.96%, CC(=O)Nc1ccc(C(=O)Nc2cccc(S(=O)(=O)NC3=NCCC3)c2)cc1 -0.0847%, COc1cccc(C(=O)Nc2nnc(S(=O)(=O)N3CCOCC3)s2)c1 -5.71%, COc1ccc(-c2csc(Cc3nc(O)cs3)n2)cc1 23.1%, Cc1nc(-c2ccc(F)cc2)c(CC(=O)N(C)CC(=O)Nc2c(C)cccc2C)s1 -11.8%, S=c1[nH]nc(-c2cc(-c3ccsc3)n[nH]2)n1-c1ccccc1 4.56%, CN(C(=O)Nc1ccc(Cl)cc1)n1cnc2ccccc2c1=O -9.71%, CNc1[nH]ncc1[N+](=O)[O-] 3.45%, Cc1nc2ccccc2nc1N/N=C/c1ccc(O)cc1O 7.72%, CCCn1c(N)c(C(=O)CSc2nnc(-c3cccnc3)n2-c2ccc(C)cc2C)c(=O)[nH]c1=O 2.06%, Cc1ccc(S(=O)(=O)N(C)C)cc1NC(=O)C(C)OC(=O)c1ccc2ccccc2n1 (stereo not given) 6.08%, CC(C)Sc1ncnc2c1cnn2-c1ccccc1 45.7%, COc1ccc(CC(=O)OC(C)C(=O)Nc2ccc(S(N)(=O)=O)cc2)cc1 (stereo not given) 0.778%, CCCCc1cc(=O)oc2cc(C)cc(OCc3nn[nH]n3)c12 1.78%, COc1cc(C(=O)NCc2nnc(SCC(=O)Nc3nc4ccc(C)cc4s3)o2)cc(OC)c1OC 3.97%, COc1ccc(C(=O)Cc2cnn(-c3ccccc3)c2)c(O)c1 5.94%, CCOC(=O)c1ccc(Nc2cc(C)nc3nc(C)nn23)cc1 0.148%, CC(Oc1ccc(Br)cc1Br)C(=O)NC1CCCC1 (stereo not given) 4.39%, CC1CCN(S(=O)(=O)c2ccc(S(=O)(=O)NCc3ccco3)cc2)CC1 -4.7%, O=C(O)Cc1ccc(NC(=O)Nc2cccc3ccccc23)cc1 18.4%, COC(=O)c1sccc1NS(=O)(=O)c1ccc(F)cc1F 6.45%, COc1cccc(C(=O)Nc2nnc(S(=O)(=O)N3CCCCC3)s2)c1 11.4%, O=C(Nc1ccc2oc(-c3ccc4ccccc4c3)nc2c1)c1cccs1 -22.1%, O=C(Cc1csc(Nc2nc(=S)[nH]c3ccccc23)n1)NCCCN1CCN(c2cccc(Cl)c2)CC1 6.52%, CCC1CCCCN1CCNC(=O)c1[nH]c(C)c(C(C)=O)c1C (stereo not given) 0.149%, CC(NC(=O)c1ccco1)c1ccc2c(c1)OCO2 (stereo not given) 9%, Cc1noc(C)c1C(=O)NC(C)c1ccc2c(c1)OCO2 (stereo not given) 1.47%, O=C(CC1OC(=O)c2ccccc21)NC1CCCCC1 (stereo not given) 1.77%, CN(CC(=O)Nc1ccc(Cl)cc1)CC(=O)Nc1cccc2ccccc12 -3.2%, CCCCC/C=C/C1=CC(=O)C[C@H](c2ccc(Cl)cc2)C1 2.82%, CCn1nccc1C(=O)Nc1ccc(S(=O)(=O)NC23CC4CC(CC(C4)C2)C3)cc1 -4.42%, CCC(=O)Nc1ccc(C(=O)NNC(=O)c2ccc(Cl)cc2)cc1 -16.2%, CC(C)n1c(COc2ccccc2)nc2ccccc21 15%, O=C(COC(=O)c1ccncc1)Nc1ccc2c(c1)OCO2 -10.3%, Cc1csc(NC(=O)c2ccc(C)s2)n1 0.528%, Cc1ccc(S(=O)(=O)NC[C@H]2O[C@@H](n3cnc4c(N)ncnc43)[C@H](O)[C@@H]2O)s1 6.73%, NC(=O)c1ccc(Nc2ccc3nonc3c2[N+](=O)[O-])cc1 -0.507%, Cc1nc(-c2ccccc2)sc1C1(C)CC(c2cccnc2)=NO1 (stereo not given) -12.6%, O=C1c2ccccc2C(=O)N1CCC#Cc1ccc2cc(C3(O)CCCCC3)oc(=O)c2c1 2.91%, CN1CCN(CCNC(=O)Nc2ccccc2[N+](=O)[O-])CC1 -10.6%, CCOC(=O)CSc1nnc(NC(=O)C2CC(=O)N(c3ccc(F)cc3)C2)s1 (stereo not given) -6.57%, Cc1ccc(S(=O)(=O)NCC(=O)N(CC(=O)NC(C)(C)C)Cc2cccs2)cc1 0.604%, Cc1cc(O)c(NC(=O)c2ccc(C)c([N+](=O)[O-])c2)cc1C -7.98%, CCCCN1Cc2c(nc3cc(-c4ccccc4)[nH]n3c2=O)C1=O -4.67%, Cc1nc2nc(C)c(NS(=O)(=O)c3ccc(C(C)(C)C)cc3)c(=O)n2[nH]1 -0.191%, COc1ccc(C(=O)Nc2ccc3nc(N4CCCCC4)cc(C)c3c2)cc1OC -1.83%, O=C(Nc1ccc(N2CCOCC2)cc1)c1cccc(S(=O)(=O)N2CCOCC2)c1 8.65%, Cc1ccc(CCCOC(=O)C[N+]2(C)CCCC2)cc1 8.46%, O=C1/C(=C/c2cccs2)SC(=S)N1C1CCS(=O)(=O)C1 (stereo not given) 0.763%, O=C(Nc1cccc(NC(=O)c2ccccc2[N+](=O)[O-])c1)c1ccccc1Cl 6.18%, O=S(=O)(NCc1ccccc1Br)c1ccccc1Br 2.03%, Cc1c(NC(=S)NC(=O)CCc2ccccc2)c(=O)n(-c2ccccc2)n1C -7.18%, O=C(Nc1ccc(Cl)cc1)/C(=C1\CCCN1)[N+](=O)[O-] 16.3%, O=C(OCc1ccc(Br)cc1)c1cccc(-c2nnc(-c3ccccc3)o2)c1 23.5%, CCOC(=O)c1c(N)sc2c1CCCC2=O -8.61%, CCNC(=S)N1CCC(c2nc3cc(C)c(C)cc3[nH]2)CC1 1.02%, COC(=O)c1sc(NC(=S)NC(=O)c2ccc(C)cc2)nc1C 9.77%, CN(CCC(=O)Nc1cc(S(=O)(=O)N(C)C)ccc1Cl)CC(=O)Nc1ccc(F)cc1 4.2%, COc1ccc(N2CC(C(=O)NCCN3C(=O)S/C(=C\c4cccnc4)C3=O)CC2=O)c(OC)c1 (stereo not given) -2.06%, O=C(/C=C/c1ccco1)NC(=S)Nc1ccccc1Br -4.36%, Cc1ccc2sc(NNC(=O)c3ccc4c(c3)OCCO4)nc2c1C 2.93%, COc1ccc(C2C(C(C)=O)=C(O)C(=O)N2CCc2c[nH]c3ccccc23)cc1 (stereo not given) 0.562%, Cc1cccc(NC(=O)Nc2ccc3c(c2)OCO3)n1 17%, O=C(CCC(=O)c1cccs1)Nc1nc2ccccc2s1 1.54%, CCC(C)C(N=C1NS(=O)(=O)c2ccccc21)C(=O)N1CCC(C)CC1 (stereo not given) 2.08%, COc1cc(C(=O)NCC2(c3ccccc3)CCCC2)ccc1OC(C)C 11.3%, CCOC(=O)NNc1cc(C(F)(F)F)ccn1 13.9%, CN(Cc1nc2ccccc2s1)C(=O)c1ccc(F)cc1 0.624%
